High-throughput results: PubChem, several laboratories
Compounds with a hit are over-represented: about 3.1% of the library has one in this group of screens.
EBV LMP1 NFkB: Epstein-Barr LMP1 NF-kappaB reporter inhibition | inhibition, % at 12.5 µM | AID 504558 | hit rate 0.69% among 350,000 | LMP1-induced NF-kappaB luciferase reporter cells, luminescence; in the data active means inhibition above about 41%; inconclusive means no clear call, values can overlap the other calls
EWS-Fli inh: blocks EWS/Fli oncoprotein-driven transcription; A673 NR0B1-luciferase reporter, viability-normalised; inhibition, % at 12.6 µM; hit rate 0.67% among 350,000;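 active means mean inhibition of at least 50% after viability correction, with every replicate also passing that limit; inconclusive means mean reaches 50% but only one of two replicates passes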;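 further: firefly luciferase signal divided by Alamar Blue viability fluorescence both relative to DMSO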
LGR2 antag: Drosophila LGR2 receptor signaling inhibition; HEK293 LGR2, CRE-luciferase, bursicon-stimulated, 4 h; inhibition, % at 9.99 µM; AID 720647; hit rate 0.35% among 380,000;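 active means drop in luminescence signal, shown as inhibition above about 50% in the replicate tests, limit read from the data, passing the limit was not always enough; inconclusive means probably only some replicates passing the limit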;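 further: agonist challenge used bursicon conditioned medium at about half maximal strength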
PAX8 reporter: PAX8 transcriptional activity inhibition | inhibition, % at 12.6 µM | AID 652154 | RMG-I TPO-luciferase reporter, SteadyGlo, 24 h | hit rate 1.2% among 360,000;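 active means mean replicate inhibition at least 60% with every replicate also reaching 60%; inconclusive means only one of the two criteria is met; inactive means mean below 60% and not all replicates reaching 60%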;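 further: luciferase light reporting Pax8 driven TPO promoter activity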
TWEAK-Fn14 inh: inhibitors of TWEAK-Fn14 interaction signaling. TWEAK-stimulated Fn14 reporter cells, luciferase luminescence, 8 h. inhibition, % at 10 µM. hit rate 2% among 360,000. AID 1159606; in the data active means inhibition above about 50%
TROY NFkB inh: inhibitors of TROY-dependent NF-kB signaling; inhibition, % at 10 µM; hit rate 0.98% among 360,000; Q293 LMP1-TROYcd NF-kB luciferase reporter, 4 h;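 active means compounds whose plate-normalised and pattern-corrected inhibition of the luciferase reporter signal at the single screening dose is 50% or more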
Large screens that a line does not name were inactive.

C[C@@H]1CN([C@@H](C)CO)C(=O)c2cccc(NS(=O)(=O)c3ccc(Cl)cc3)c2O[C@@H]1CN(C)Cc1ccc(-c2ccccc2)cc1	PAX8 reporter 65 (no result: EBV LMP1 NFkB, TWEAK-Fn14 inh, TROY NFkB inh)
COC(=O)c1ccc2c(=O)n(CCCCCC(=O)N3CCN(c4ccc(F)cc4)CC3)c(=O)[nH]c2c1	TWEAK-Fn14 inh 56, TROY NFkB inh 60 (no result: EWS-Fli inh, LGR2 antag)
Cc1ccc(N=Nc2cc(C)ccc2O)c(C)c1	none
Clc1ccc(-n2ncc3c(NCC4CCCO4)ncnc32)cc1 (stereo not drawn)	TWEAK-Fn14 inh 60
C[C@H](CO)N1C[C@H](C)[C@H](CN(C)Cc2ccc(Cl)c(Cl)c2)Oc2c(NS(=O)(=O)c3ccc(Cl)cc3)cccc2C1=O	PAX8 reporter 83 (no result: EBV LMP1 NFkB, LGR2 antag, TWEAK-Fn14 inh, TROY NFkB inh)
COc1ccc(Nc2nc(-c3cccc([N+](=O)[O-])c3)nc3ccccc23)cc1	TWEAK-Fn14 inh 80 (no result: EWS-Fli inh)
O=C(/C=C/c1cccc(F)c1)N1CCN(c2ccccn2)CC1	none
Nc1cccc2c1C(=O)N(C(=O)/C=C/c1cccc(F)c1)C2=O	TWEAK-Fn14 inh 70
CCN(CC)S(=O)(=O)c1ccc(C(=O)Nc2cc(C)cc(C)c2)cc1	none (no result: EWS-Fli inh, LGR2 antag)
CCCCc1nnc(NC(=O)CC(=O)Nc2ccccc2C(=O)O)s1	none (no result: EWS-Fli inh, LGR2 antag, PAX8 reporter, TROY NFkB inh)
N/C(=N\OC(=O)c1ccc2ccccc2c1)c1ccccn1	EBV LMP1 NFkB 56, EWS-Fli inh 80, LGR2 antag 97, PAX8 reporter 75, TWEAK-Fn14 inh 96, TROY NFkB inh 86
O=C(C#Cc1ccccc1)c1ccc([N+](=O)[O-])cc1	none (no result: EWS-Fli inh, LGR2 antag)
CC1C(=O)N(Cc2cn(CCC3OCCO3)nn2)CCS(=O)(=O)N1Cc1ccc(-c2ccc(Cl)c(Cl)c2)cc1 (stereo not drawn)	TWEAK-Fn14 inh 56
CCCc1nc2ccccc2c(C(=O)OCC(=O)NC2CC2)c1CC	none
CN1/C(=C\C(=S)NC(=O)c2cccc(Br)c2)C(C)(C)c2ccccc21	TWEAK-Fn14 inh 72 (no result: LGR2 antag)
C[C@H](NC(=O)C[C@H]1C[C@@H]2c3cc(NS(C)(=O)=O)ccc3O[C@@H]2[C@@H](CO)O1)c1ccccc1	none (no result: EBV LMP1 NFkB, TWEAK-Fn14 inh, TROY NFkB inh)
CC(C)CC#Cc1ccc2c(c1)O[C@H](CN(C)Cc1ccccn1)[C@@H](C)CN([C@@H](C)CO)S2(=O)=O	PAX8 reporter 61 (no result: EBV LMP1 NFkB, TWEAK-Fn14 inh, TROY NFkB inh)
CO[C@H]1CN(C)C(=O)c2cc(NS(C)(=O)=O)ccc2OC[C@@H](C)NC[C@H]1C	none (no result: EBV LMP1 NFkB, EWS-Fli inh, PAX8 reporter, TWEAK-Fn14 inh, TROY NFkB inh)
CCN(CC)S(=O)(=O)c1cccc(C(=O)/C=C2/N(C)c3ccccc3C2(C)C)c1	TWEAK-Fn14 inh 61
CCC(=O)Nc1ccc(N2CCN(C(=O)c3cccs3)CC2)cc1	none
CC(C)Cc1nnc(NC(=O)CC(=O)Nc2ccccc2C(=O)O)s1	TWEAK-Fn14 inh 51 (no result: EWS-Fli inh, LGR2 antag, PAX8 reporter)
CC1CCCN(c2ccc([N+](=O)[O-])cc2C(=O)c2ccccc2)C1 (stereo not drawn)	EWS-Fli inh 59
CNC(=S)N1N=C(c2cccs2)CC1c1ccc(F)cc1 (stereo not drawn)	EBV LMP1 NFkB 50
CN1C(=O)c2cc(NC(=O)c3cccs3)ccc2OC[C@H]2O[C@H](CC(=O)N3CCOCC3)CC[C@H]21	none (no result: EBV LMP1 NFkB, TWEAK-Fn14 inh, TROY NFkB inh)
C[C@H](CO)N1C[C@H](C)[C@@H](CN(C)C(=O)Nc2ccccc2)Oc2ccc(NC(=O)Cn3cnnn3)cc2CC1=O	none (no result: EBV LMP1 NFkB, TWEAK-Fn14 inh, TROY NFkB inh)
COC(=O)c1cc(NC(=O)CN(c2ccccc2OC)S(=O)(=O)c2ccccc2)ccc1Cl	TWEAK-Fn14 inh 53 (no result: EWS-Fli inh, PAX8 reporter)
CC(C)OC(=O)C(C(=O)C(F)(F)F)c1cc(NS(=O)(=O)c2ccc3ccccc3c2)c2ccccc2c1O (stereo not drawn)	TWEAK-Fn14 inh 62, TROY NFkB inh 68 (no result: EWS-Fli inh, LGR2 antag, PAX8 reporter)
COc1cc(OC)c2c(-c3cccc(-c4ccc(NC(C)=O)cc4)c3)cc(=O)oc2c1	PAX8 reporter 78.5
C[C@@H]1CN([C@H](C)CO)C(=O)c2cccc(NC(=O)Nc3ccc(F)cc3)c2O[C@H]1CN(C)S(=O)(=O)c1ccc(Cl)cc1	none (no result: EBV LMP1 NFkB, TWEAK-Fn14 inh, TROY NFkB inh)
CC(C)(C)c1cc(=O)[nH]c(SCc2ccccc2Cl)n1	TROY NFkB inh 54
CNC[C@H]1Oc2ccc(NC(=O)Nc3ccc(C(F)(F)F)cc3)cc2CC(=O)N([C@@H](C)CO)C[C@H]1C	none (no result: EBV LMP1 NFkB, TWEAK-Fn14 inh, TROY NFkB inh)
Cc1ccc(S(=O)(=O)Nc2ccc3c(c2)C(=O)N([C@@H](C)CO)C[C@H](C)[C@@H](CN(C)S(=O)(=O)c2ccc(Cl)cc2)OCCCC[C@H](C)O3)cc1	none (no result: EBV LMP1 NFkB, TWEAK-Fn14 inh, TROY NFkB inh)
CCC(=O)C1CCCN(C(=O)c2ccc3nc(-c4cccc(OC)c4)oc3c2)C1 (stereo not drawn)	TROY NFkB inh 53 (no result: EWS-Fli inh)
CCC(CO)Nc1ncnc2c1cnn2-c1ccc(OC)cc1 (stereo not drawn)	TWEAK-Fn14 inh 54
COc1ccccc1S(=O)(=O)N[C@H]1C=C[C@H](CC(=O)NCc2cccc(F)c2)O[C@@H]1CO	none (no result: EBV LMP1 NFkB, TWEAK-Fn14 inh, TROY NFkB inh)
C[C@@H]1CCCCO[C@@H](CN(C)Cc2ccccc2)[C@H](C)CN([C@@H](C)CO)C(=O)c2cc(NC(=O)Nc3ccc4c(c3)OCO4)ccc2O1	none (no result: EBV LMP1 NFkB, TWEAK-Fn14 inh, TROY NFkB inh)
CC(C)(C)c1cc(=O)[nH]c(SCc2ccccc2)n1	none
COCC(=O)N1CCCCN2[C@H](C1)[C@@H](c1ccc(-c3cccc(C)c3)cc1)[C@@H]2CO	none (no result: EBV LMP1 NFkB, TWEAK-Fn14 inh, TROY NFkB inh)
CC(C)c1nnc(NC(=O)CC(=O)Nc2ccccc2C(=O)O)s1	TWEAK-Fn14 inh 83 (no result: EWS-Fli inh, LGR2 antag, PAX8 reporter)
